# Measured values published in ChEMBL document CHEMBL3988442, “University of Dundee, Small-Polar-MMV Screening Library” (2021).
# The campaign covered roughly 48,000 compounds. About 13,000 (27%) showed an effect of 50% or more. Some of the results follow.
# Test system: Wolbachia pipientis
# Assay: Anti-Wolbachia Cell-Based Screen
# Format: functional
# Design: scale not given: in the data most compounds retested in dose-response had high values
# Details: 5 µM
row,SMILES,Percent Effect
1,CNC(=O)c1c(C)cccc1NCc1noc(C2CC2)n1,-16.59%
2,COc1ccc(F)cc1-c1nc2c([nH]1)c(C1CC1)nn2C,5.431%
3,Cc1cccc(NS(=O)(=O)c2cc(C(=O)O)oc2C)c1,-4.62%
4,O=C(NCCCn1ccnn1)C1CCCN(C2CCCC2)C1 (stereo unspecified),9.707%
5,CCc1nc(C2CCCN(C(=O)c3ccc(F)cc3)C2)no1 (stereo unspecified),103.7%
6,Cc1cc2n(n1)CC(CNC1CCN(Cc3ccccn3)CC1)CN2 (stereo unspecified),3.925%
7,O=C1OCCN1CC(=O)N1C[C@H]2CC[C@@H]1CN(C(=O)c1ccccn1)C2,-8.504%
8,CCC(NC(=O)C1CCN(S(C)(=O)=O)CC1)c1ccc(OC)c(OC)c1 (stereo unspecified),-10.24%
9,COCCn1cc(CC(=O)Nc2nc3c(s2)CCC3)c2ccccc21,108.7%
10,Cc1cc2ccncc2n1CC1(O)CCN(C(=O)c2ccccn2)CC1,79.68%
11,Cc1ccc(N2CCCC(c3[nH]ncc3Cc3ccccc3)C2)nn1 (stereo unspecified),26.61%
12,CNC(=O)C1CCN(C(=O)c2ccn(-c3ccc(F)cc3)n2)CC1,-2.487%
13,CCN1CC2(CCNCC2)COc2ccccc2S1(=O)=O.O=C(O)C(F)(F)F,12.77%
14,CC1c2ncc(CN3CCN(C)CC3)n2CCN1Cc1ccccn1.O=C(O)C(F)(F)F.O=C(O)C(F)(F)F.O=C(O)C(F)(F)F.O=C(O)C(F)(F)F (stereo unspecified),110.4%
15,Cc1nc(C2CCN(C(=O)c3cccnc3)CC2)c2sccn12,-3.155%
16,COc1ccc2c(=O)n(CC3CC3)ccc2c1OC,8.638%
17,COc1ccccc1-c1ncc(CN2C[C@@H](N(C)C)[C@H](C(C)C)C2)s1,-33.52%
18,CCN(CC)C(=O)CNC(=O)c1c[nH]c2ccc(OC)cc12,-4.616%
19,Cc1nc(C2CCCN2CCCNS(C)(=O)=O)no1 (stereo unspecified),5.107%
20,Cc1ccc(NC2CCN(C(=O)CCCc3cccs3)CC2)nn1,117.7%
21,COC(=O)[C@H](C)NC(=O)Cc1c(C)nc2c(c1C)c(=O)[nH]n2C,-6.613%
22,CCC(C)(CC(=O)OC)NCc1noc(C)n1 (stereo unspecified),-21.8%

row,SMILES,Percent Effect
1,O=C(NCC(O)c1cccs1)c1ccco1 (stereo unspecified),-9.342%
2,CC1N(c2cnn(C)c2)C(=O)COC12CCN(c1ccccn1)CC2.O=C(O)C(F)(F)F (stereo unspecified),138.6%
3,COC1CCCN(c2nc(C)nc3c2CCN(Cc2ccco2)CC3)C1 (stereo unspecified),-0.6049%
4,Cc1c(C(=O)NCCC(=O)N2CCOCC2)oc2c(C)cccc12,-0.1879%
5,O=C(NC1CCCN(c2ccccc2Cl)C1)c1ccc(=O)[nH]n1 (stereo unspecified),90.33%
6,CCc1nc(CN2CCCC(N(C)CCn3cncn3)C2)no1 (stereo unspecified),8.167%
7,O=C(c1nc(=O)[nH]c2ccccc12)N1CCCC(CC2CC2)(C(=O)O)C1 (stereo unspecified),-2.768%
8,O=C(Nc1ccc(I)cc1C(=O)NCCN1CCOCC1)c1ccco1,13.86%
9,Cn1c(C2CC2)nc2c1CCN(CCc1ccccn1)C2,-2.558%
10,CC(C)C(C)NC(=O)CN1CCSCC1 (stereo unspecified),15.54%
11,N#CC1(NC(=O)CN2CCc3c(ncn3C3CC3)C2)CCCC1,-4.395%
12,Cc1ccccc1Oc1ncccc1CNS(C)(=O)=O,-1.022%
13,COCCc1ncc(CN2C[C@H](C3CC3)[C@@H](N)C2)cn1,-19.64%
14,CN(C)c1nc2c(c(N3CCC4(CCCNC4=O)C3)n1)CCCC2 (stereo unspecified),9.775%
15,Cc1cc(NC(=O)N2CCCC(O)C2)nn1-c1ccccc1Cl (stereo unspecified),-23.68%
16,Cn1c(=O)c2cc(C(=O)NCc3ccncc3)ccc2n(C)c1=O,119.1%
17,CCc1noc(CCCC(=O)Nc2cc(C(F)(F)F)c[nH]c2=O)n1,7.764%
18,CC(C)(C)OC(=O)NCC1CCCCN1Cc1ccccn1 (stereo unspecified),1.475%
19,COc1ccccc1NC(=O)NCCCC(=O)Nc1cn[nH]c1,3.089%
20,O=C(c1ccc(-n2cccn2)nc1)N1CCC(c2ccc(O)cc2)CC1,-5.1%
21,O=C(COCc1ccccc1)N1CCN(c2ccc(Cl)cn2)CC1,1.398%
22,COc1ccnc(N2CCN(C(=O)c3csc(C4CC4)n3)CC2)n1,22.41%

row,SMILES,Percent Effect
1,O=C1C[C@H]2CC[C@@H](CN1)N2C(=O)Cc1ccsc1,116.9%
2,CC1CCN(CCNC(=O)C2CCN(C(=O)C(C)(C)C)CC2)CC1,2.038%
3,CSCc1ccc(CNCCCN2CCOCC2)o1,3.399%
4,CCC(CC)(CNC(=O)OC(C)(C)C)NC(=O)C1CC1,0.8539%
5,Cc1cccn2cc(CN3CCCC(c4ccn[nH]4)C3)nc12 (stereo unspecified),3.062%
6,O=C(NCc1cccnc1N1CCCCC1)c1ccc2c(c1)OCO2,108.4%
7,CC(=O)Nc1ccc2nc(CN(C)Cc3snnc3C)ccc2c1,89.45%
8,COCCCN1C(=O)CC[C@H]2CN(c3nc4ccccc4s3)CC[C@H]21,-8.201%
9,CC(C)Nc1nc2c(c(NC3CC3)n1)CN(C(=O)Cc1ccsc1)CC2,-13.92%
10,COCC1CCCCN1Cc1nc(-c2ccoc2)oc1C (stereo unspecified),2.327%
11,COc1cccc(C(=O)NC(c2ccccn2)[C@H]2CC[C@H](CN)CC2)c1 (stereo partly specified),98.61%
12,O=C(c1ccco1)N1CCC(n2cc(-c3ccsc3)nn2)CC1,0.1659%
13,O=C(CCN1CCC(C(=O)c2cc(F)ccc2F)CC1)NC1CCCC1,-34%
14,FC(F)(F)C1CCc2nnc(CNCc3ccsc3)n2C1 (stereo unspecified),11.3%
15,O=C(O)C(F)(F)F.O=C(O)C(F)(F)F.c1ccc(N2CC[C@H](OCC3CC3)[C@@H]2Cc2cccnc2)nc1,102.1%
16,COc1cc2ncn(CC(=O)NCCCN(C)C)c(=O)c2cc1OC,7.86%
17,CN(C)C(=O)N1Cc2nnn(CC3CC3)c2C(COCC2CC2)C1 (stereo unspecified),117.2%
18,O=C(NCc1cccs1)NCC1(O)CCc2ccccc2C1 (stereo unspecified),-8.141%
19,Cc1ccccc1C(CC(=O)NCc1nnc(N)s1)c1ccccc1 (stereo unspecified),1.078%
20,COc1ccc(S(=O)(=O)NC(=O)c2c(C)noc2C(C)C)cc1OC,2.156%
21,CCN1CCN(C(=O)C(C)N2CCN(Cc3nccn3C)CC2)CC1 (stereo unspecified),0.1033%
22,CN(CCOc1ccc(Cl)cc1)Cc1ccc(S(=O)(=O)N(C)C)o1,82.71%

row,SMILES,Percent Effect
1,Cc1cc(=O)n(CC(=O)NCC2CCCO2)c(-c2cccc(Cl)c2)n1 (stereo unspecified),14.67%
2,CCN(C(=O)NCc1ccccc1OC(F)F)C(C)c1cccnc1 (stereo unspecified),-11.48%
3,CCOc1ccc(CNC(=O)c2cnc(OC)nc2)cc1,-7.599%
4,CCS(=O)(=O)N1C[C@H]2CCC[C@@]2(COc2ccccn2)C1.O=C(O)C(F)(F)F,18.76%
5,c1ncn(CC2CCCCN2Cc2csc(C3CCCC3)n2)n1 (stereo unspecified),3.175%
6,Cc1cc(NCCNc2ccc(C#N)cn2)nc(C)n1,-1.6%
7,NC(=O)NC(=O)CCn1ccc(-c2ccccc2)n1,-9.301%
8,Cc1cc(C2CCCN(C(=O)COc3cc(F)ccc3F)C2)n[nH]1 (stereo unspecified),-12.04%
9,CN(C)c1cncc(C2CCN(CCO)CC2)n1,-9.091%
10,COc1cc(CN2CCCC(Nc3cccc(F)c3)C2)cc(OC)c1O (stereo unspecified),11.19%
11,O=C(NCCN1CCOCC1)c1ccn(-c2ccccc2F)n1,7.854%
12,COc1nc2c(cc1C(=O)N1C[C@@H](N)C[C@H]1C(=O)NC(C)C)CCC2,2.559%
13,Cc1ccc2c(c1)OC1(NC2=O)C(=O)N(C)c2ccccc21 (stereo unspecified),2.541%
14,O=C(CSCC1CC1)N1CCCN(Cc2ccc(F)cc2)CC1,113.6%
15,CN(CCO)Cc1nnc(C2CCN(C(=O)C(C)(C)C)CC2)n1C,1.717%
16,Cc1cc(C)n(CC2CCCN2C(=O)Cc2csc(C)n2)n1 (stereo unspecified),-5.348%
17,C[C@@H]1CN(C(=O)C2CCOCC2)C[C@]12CCN(c1cccnc1)C2=O.O=C(O)C(F)(F)F,-10.36%
18,O=C(NCCN1CCNC1=O)c1cnc(-c2cccnc2)nc1,91.56%
19,OCC1CCCCN1c1ccc(-c2nc(-c3ccccc3F)no2)cn1 (stereo unspecified),1.745%
20,Cc1ccccc1CNC(=O)N1CC[C@@H]2CN(C)S(=O)(=O)[C@@H]2CC1,-7.794%
21,CO[C@H]1CN(Cc2ccc(F)c(F)c2)C[C@@]12CCCO2,125.7%
22,Cc1ccc(-n2nc(C)c3c2NC(=O)CC3c2cnc(N)s2)cc1 (stereo unspecified),19.39%

row,SMILES,Percent Effect
1,CCc1nc(C)ncc1C(=O)N1CC(C)CN(C)c2ccccc21 (stereo unspecified),-1.529%
2,CC(O)(CNC(=O)c1cccnc1-n1cccn1)c1ccsc1 (stereo unspecified),107.4%
3,O=C1CO[C@@H]2CN(S(=O)(=O)c3ccc(F)cc3)C[C@H]2N1,87.78%
4,COc1cccc2c1OCC(NC(=O)NCCC(N)=O)C2 (stereo unspecified),107.1%
5,COc1cc2cc3c(nc2cc1OC)OCCN(Cc1ccco1)C3,100%
6,Cc1ccc(CN(C)Cc2ncc(C(C)(C)C)o2)o1,106.2%
7,Cn1ccc(C(=O)N2CCOC(c3ccccc3)C2)cc1=O (stereo unspecified),-8.227%
8,C[C@]1(O)CN(CCO)CC[C@@H]1Oc1cccc(F)c1,120.3%
9,Cn1cnc2c1C(COCC1CC1)CN(C(=O)c1cccs1)C2 (stereo unspecified),-12.17%
10,CN1CCCN(c2nccc(-c3cc(C(=O)O)ccn3)n2)CC1,-0.2127%
11,Cc1noc(C)c1CN1CCC[C@]2(C[C@@H](Oc3ccccn3)CO2)C1.O=C(O)C(F)(F)F.O=C(O)C(F)(F)F,-19.05%
12,Cc1ccc(N2CCCC(NCc3c(C)noc3C)C2)nn1 (stereo unspecified),115%
13,CCc1nccn1C1CCCN(C(=O)c2ccc3[nH]nnc3c2)C1 (stereo unspecified),-5.197%
14,CC(C)(C)c1nnc(NCc2ccc(F)cc2)o1,-7.164%
15,Cc1ccccc1OCCCC(=O)N(C)CCC#N,8.227%
16,COCCn1cncc1Cn1cccc(C(F)(F)F)c1=O,-5.803%
17,COCCN1C(=O)C2(CCC(C(=O)Nc3ccc(F)cc3)CC2)N=C1C (stereo unspecified),17.41%
18,COc1ccc(-c2nc(C3(NC(=O)OC(C)(C)C)CCC3)no2)cn1,3.682%
